# High-throughput results from PubChem BioAssay.
# Compounds with a hit are over-represented: about 0.5% of the library has one in this group of screens.
# AddAB inh: less growth of phage-infected E. coli with AddAB. inhibition, % at 11.9 µM. E. coli expressing H. pylori AddAB, absorbance growth. hit rate 0.29% among 330,000; in the data active = inhibition above about 12%;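 also: 0% = vehicle wells of infected cells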
# E coli growth-1: blocks Escherichia coli growth | OD600, 23 h; active compounds read low | OD600 absorbance (concentration not given with the values) | hit rate 0.21% among 330,000 | AID 1053175;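 active = OD600 absorbance below the run mean of sample wells minus 3.6 SD, in any replicate, cut at about 0.56 in these data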
# E coli growth-2: reduces bacterial viability in AddAB counter-screen | E. coli V3065 growth, OD600 absorbance, 18 h | inhibition, % at 11.9 µM | hit rate 0.27% among 330,000;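 active = inhibition above the campaign's mean inhibition across all tested compounds plus 3 SD, cut at about 9.9% in these data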;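 also: uninfected addAB+ strain grown without phage in ampicillin broth; 0% = DMSO wells and 100% = ciprofloxacin 0.95 µg/ml wells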
# Tat export inh: blocks Tat-dependent protein export in E. coli; E. coli MC4100 TorA-mCherry Tat export, fluorescence; inhibition, % at 10 µM; hit rate 0.036% among 340,000; AID 488895;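 active = mean replicate inhibition at least 50% and at least half of replicates individually reaching 50%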;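 also: exported cargo escapes ClpAP degradation while cytoplasmic cargo is degraded and loses fluorescence; 0% = median of neutral control wells and 100% = median of NaSCN control wells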
# phage Ecoli inh: E. coli growth loss with phage present; growth absorbance; inhibition, % at 11.9 µM; hit rate 0.26% among 360,000; AID 651602; in the data active = inhibition above about 11%
# Starred values were filed as active, the others as inactive; · = no result shown.
SMILES,AddAB inh,E coli growth-1,E coli growth-2,Tat export inh,phage Ecoli inh
O=C(NN=Cc1ccc2c(c1)OCO2)c1ccc(Cn2cc([N+](=O)[O-])cn2)o1,·,0.69,·,·,·
COC(CC=CC(=O)C(C)OCc1ccccc1)OC (stereo not drawn),·,0.68,·,·,·
O=C(Nc1cccnc1)Nc1ccccc1Cl,0,0.7,0,-7,4
CCN1C(=Cc2ccc3ccccc3[n+]2CC)C=Cc2ccccc21,·,0.49*,·,·,·
CC(C)CC(CO)N1CCN(CCc2ccccc2)CCC1=O (stereo not drawn),·,0.64,·,·,·
Cc1nnc(SCC2=C(C(=O)O)N3C(=O)C(NC(=O)COc4ccccc4)C3SC2)s1 (stereo not drawn),·,0.5*,·,-3,4
Cc1ccc(/C=N/NC(=O)CSc2nnc(-c3ccc(Cl)cc3)n2-c2ccc(Cl)cc2)o1,7,·,13*,-1,11
CC(C)Cc1nnc(NC(=O)CCN2C(=O)c3ccccc3C2=O)s1,68*,0.72,27*,-5,1
Cc1[nH]cnc1C(=O)NN=Cc1ccc([N+](=O)[O-])s1,·,0.41*,·,·,·
Nc1c(Cl)ncnc1NN=Cc1ccccn1,·,0.44*,·,·,·
Cc1ccc(Nc2c(-c3ccccn3)nc3ccc(C)cn23)cc1,9,0.46*,7,-4,5
N#Cc1ccc(NC(=O)NN2CCCCCC2)cc1,·,0.53*,·,12,10
O=C(C=CNc1ccccc1Br)c1ccccn1,·,0.7,·,·,·
Cc1ccc(OCc2cc(C(=O)NCc3cn4ccccc4n3)no2)cc1C,4,0.64,2,2,4
Cc1ccc(C(=O)N2CCCC(CCC(=O)NCc3ccccc3F)C2)cn1 (stereo not drawn),-2,0.72,-2,0,2
CC(CCc1ccccc1)NC(=O)C(Cc1ccccc1)NC(N)=O (stereo not drawn),2,0.53*,1,-3,4
C=Cc1ccc(COC(=O)c2cn(CC)c3nc(C)ccc3c2=O)cc1,2,0.65,-1,2,1
Oc1cc(Cl)cc(Cl)c1Cl,1,0.27*,-2,-1,-2
Cc1ccc(NC(=O)Nc2ccno2)cc1,2,0.45*,2,·,7
CCCCCCCCCCCCCCCC[n+]1ccccc1,·,0.057*,·,48,1
COC(=O)Cn1cc(C(=O)c2ccco2)c2ccccc21,0,0.71,-1,-3,1
O=C(NN=C/C=C/c1ccco1)c1cnccn1,·,0.66,·,·,·
CC(C)c1ccc2c(c1)CCC1C(C)(CN)CCCC21C (stereo not drawn),4,0.48*,-1,-8,9
CC(C)(C)OC(=O)NC(Cc1ccccc1)C(=O)NC(CO)C(O)C1CC1C(=O)NC1CCCCC1 (stereo not drawn),·,0.67,·,·,·
O=C1C=C(Nc2ccccc2O)c2ccccc2C1=O,3,0.48*,-5,-4,2
SMILES,AddAB inh,E coli growth-1,E coli growth-2,Tat export inh,phage Ecoli inh
CSc1ccc(C=C(NC(=O)c2ccc(C)cc2)C(=O)Nc2cccc(C)c2)cc1,·,0.71,·,·,·
O=[N+]([O-])c1ccc2c(c1)oc1ccccc12,2,0.72,0,5,2
COc1cc(C=NN=C(N)N)ccc1OCc1ccc(Cl)cc1,·,0.51*,·,·,·
CC1=NN(C(N)=S)C(=O)C1N=Nc1ccc(C)c(Br)c1 (stereo not drawn),7,0.62,13*,-18,3
CCN1C(Nc2ccccc2)=NCC1Cc1ccccc1 (stereo not drawn),·,0.62,·,·,·
O=c1cnnc(NN=Cc2c[nH]c3ccccc23)[nH]1,·,0.71,·,·,·
O=C(Nc1nc2c(Cl)cccc2s1)c1ccc([N+](=O)[O-])o1,3,0.5*,5,-28,1
CCC(=O)NC(=S)NNC(=O)c1ccc(OC)cc1,-1,0.46*,1,12,-6
O=C1C2C3C=CC(C4CC34)C2C(=O)N1N=Cc1ccc([N+](=O)[O-])o1 (stereo not drawn),·,0.5*,·,·,·
COc1cc(C=CC(=O)NCc2ccc3c(c2)cc(C)n3C)cc(OC)c1OC,·,0.71,·,·,·
O=[N+]([O-])c1ccc(N=Nc2c(Cl)cc(O)cc2Cl)cc1,0,0.4*,0,-5,1
COc1ccc(C(=O)N2CCOC2CNC(=O)C(=O)NCc2ccc3c(c2)OCO3)cc1 (stereo not drawn),0,0.51*,0,4,1
CC(=O)NC(c1ccccc1)c1cc([N+](=O)[O-])c2cccnc2c1O (stereo not drawn),-2,0.69,-5,1,-5
Cc1ccc(C(=O)NC2CCCCN(C)C2=O)cc1 (stereo not drawn),·,·,·,·,2
CC1NC(=O)C(CCC(N)=O)NC(=O)c2cc([N+](=O)[O-])cc(I)c2NCCCC(C(N)=O)NC1=O (stereo not drawn),·,0.68,·,·,·
CN1C(=O)C(N=Nc2ccc([N+](=O)[O-])cc2)SC1=S (stereo not drawn),·,0.45*,·,6,-3
CN(C)CCCNc1cc(C(C)(C)C)nc2c(-c3ccc(Cl)cc3)cnn12,-4,0.27*,-5,14,2
CC1CN(C(C)CO)C(=O)c2cccc(NC(=O)NC3CCCCC3)c2OC1CN(C)S(=O)(=O)c1ccccc1 (stereo not drawn),·,0.7,·,·,·
CC1(C)OC2C(COS(=O)(=O)O)OC(n3cc(Br)c(=O)[nH]c3=O)C2O1 (stereo not drawn),·,0.65,·,·,·
COc1ccccc1CN1C2CCCC1CC(NC(=O)C=Cc1ccccc1)C2 (stereo not drawn),·,0.68,·,·,·
NCCCn1c(C(=O)c2cc(Cl)c(N)c(Cl)c2)c2ccc([N+](=O)[O-])cc2[n+]1[O-],15*,0.42*,12*,9,7
COc1cc(OC)cc(-c2oc(=O)c3cc(OC)c(OC)cc3c2C=Cc2ccc(F)cc2)c1,·,0.72,·,·,·
COc1ccc2cc(C(c3nnnn3C3CCCC3)N3CCCCCC3)c3nnnn3c2c1 (stereo not drawn),9,0.78,12*,-4,2
Oc1ccc(-c2nc(-c3ccc(F)cc3)c(-c3ccncc3)[nH]2)cc1,0,0.32*,1,-13,3
COc1ccc2nc(C)cc(NN=Cc3ccccc3)c2c1,·,0.44*,·,·,·
SMILES,AddAB inh,E coli growth-1,E coli growth-2,Tat export inh,phage Ecoli inh
Cc1nc(N)nc(N)c1Oc1ccc(Cl)cc1,·,0.52*,·,-2,4
CCC1OC(=O)C(C)C(OC2C[C@@](C)(OC)C(O)C(C)O2)C(C)C(OC2OC(C)CC(N(C)C)C2O)[C@](C)(OC)CC(C)C(=O)C(C)C(O)[C@]1(C)O (stereo partly drawn),·,0.39*,·,·,·
Cc1ccc2[nH]c3c(NCc4ccccc4)ncnc3c2c1,·,0.46*,·,·,2
COCCN=C1OC(=O)N2C(=O)C3=C4C(CC5C(=O)N(c6ccccc6)C(=O)C5C4[C@@]12Cc1ccccc1)C1C(=O)N(c2ccccc2)C(=O)C1C3C (stereo partly drawn),·,0.7,·,·,·
O=C1CN(N=Cc2ccc([N+](=O)[O-])o2)C(=O)N1,·,0.46*,·,·,·
CCC(C)(C(=O)NC1CCCCC1)N(Cc1cccs1)C(=O)c1ccccn1 (stereo not drawn),-1,0.72,0,-4,1
